Compounds with a hit are over-represented: about 4.7% of the library has one in this group of screens.
TRHR ag: agonists of human TRH receptor; TRHR cells, calcium flux fluo-8, FDSS agonist mode; actives 0.18% (n = 360,000); activation, % at 2 µM; AID 493084; further: 0% is about no effect
Target sequence (P34981 whole entry, looked up): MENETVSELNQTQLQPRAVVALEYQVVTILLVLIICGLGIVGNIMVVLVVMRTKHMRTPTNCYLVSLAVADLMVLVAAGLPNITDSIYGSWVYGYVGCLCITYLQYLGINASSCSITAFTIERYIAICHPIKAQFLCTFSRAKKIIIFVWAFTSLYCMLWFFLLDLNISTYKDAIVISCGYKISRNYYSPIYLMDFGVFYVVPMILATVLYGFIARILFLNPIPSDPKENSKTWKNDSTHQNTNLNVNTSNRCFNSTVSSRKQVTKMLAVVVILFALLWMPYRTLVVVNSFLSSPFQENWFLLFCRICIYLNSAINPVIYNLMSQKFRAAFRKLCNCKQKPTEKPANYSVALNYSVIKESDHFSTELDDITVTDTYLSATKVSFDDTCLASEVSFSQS
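Steps: seed TRHR cells overnight; add fluo-8 no-wash Ca dye, RT 30 min–1.5 h; record 10 s baseline; pin-transfer compounds; monitor fluorescence 1 cycle/s for the agonist window. Calcium increases flag candidate agonists.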
D1 antag: antagonists of human D1 dopamine receptor; actives 3.2% (n = 360,000); P21728; activity change, negative = inhibition, % at 10 µM; HEK293 TREx D1 cells, calcium flux, dopamine EC80; stronger effect = lower value; in the data active means activity change below about -30%; further: on the % scale 0 is the no-effect control and ±100 the full control effect
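Kinetic fluorescence of a calcium dye serves as the read-out. D1-expressing Hek293 Trex cells, induced overnight at 30 C, are exposed to compound for 180 s before an EC80 dopamine addition, then read 180 s further.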
TRHR enhancer: TRH receptor (human) allosteric enhancement | P34981 | TRHR cells, fluo-8 calcium fluorescence, EC20 TRH enhancement | enhancement, % at 2 µM | actives 0.66% (n = 360,000) | AID 493056; in the data active means enhancement above about 30%; further: 0% is about no effect
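Enhancer read-out: after compound pinning and an initial kinetic agonist-mode read, an EC20 of TRH (10 nM final) was injected and fluo-8 calcium signal (Ex 480/Em 530) followed at 1 s/cycle for 100 cycles in TRHR-expressing cells.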
D1 ag: agonists of human D1 dopamine receptor; P21728; HEK293 T-REx D1 cells, calcium flux, agonist mode; activation, % at 2 µM; actives 1% (n = 360,000); AID 504660; further: 0% is about no effect
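Inducible HEK293 T-REx D1 cells, force-coupled to calcium signalling, were plated at 4000 cells/well with tetracycline and held overnight at 30 C. After no-wash calcium dye loading, compound-evoked calcium rise over 180 s flagged agonists.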
D1 potentiator: human D1 dopamine receptor positive modulation; P21728; HEK293 TREx D1 cells, calcium flux, dopamine EC20 potentiation; potentiation, % at 10 µM; actives 0.036% (n = 360,000); AID 504651; in the data active means potentiation above about 30%; further: 0% is about no effect
* = called active by the depositor; ! = not active in a repeat. Unless noted, no stated cut-off is given here; in the data, active means activation above about 30%; inactive means the rest.

For CCN1C(=O)c2ccccc2S(=O)c2ccc(C(=O)N3CCN(c4ccccc4OC)CC3)cc21 (centres undefined) the results were TRHR ag 0, D1 antag -5, TRHR enhancer 1, D1 ag 0 and D1 potentiator -4.
`Cc1c(Cl)cccc1-c1ccc(/C=C(\C#N)c2nc3ccccc3[nH]2)o1` gave TRHR ag -2, D1 antag 6, TRHR enhancer 12, D1 ag 58* and D1 potentiator -3.
Screening CC(=O)c1cccc(NC(=O)N2CCC(CN3CCCCC3)CC2)c1 returned TRHR ag 1, D1 antag 1, TRHR enhancer 4, D1 ag 0 and D1 potentiator 2.
For CCN(CC)CCNCc1cc(Cl)c(OCC(=O)Nc2ccccc2)c(OC)c1 the results were TRHR ag 0, D1 antag -2, TRHR enhancer 1, D1 ag 7 and D1 potentiator -3.
`COc1ccc(S(=O)(=O)N2CCN(C(=O)Nc3ccccc3OC)CC2)cc1` gave TRHR ag 0, D1 antag -37*, TRHR enhancer -4, D1 ag 3 and D1 potentiator 9.
`CC(=O)OCc1cnc(C)c2oc(=O)c(C(=O)Nc3cccc(F)c3)cc12` gave TRHR ag -1, D1 antag -46*, TRHR enhancer 9, D1 ag 0 and D1 potentiator 1.
Screening CCCC1=Nc2cc(C(=O)NCc3ccccc3)ccc2Sc2ccccc21 returned TRHR ag 2, D1 antag 2, TRHR enhancer 1, D1 ag 14 and D1 potentiator -4.
`COc1ccc(Br)cc1CNC(=O)c1nn(-c2ccc(C)cc2)c(=O)c2c1c1ccccc1n2C` gave TRHR ag -1, D1 antag -13, TRHR enhancer 2, D1 ag 1 and D1 potentiator -2.
For CN(C)c1ccc(CN(Cc2ccco2)C(=O)c2ccc(F)cc2)cc1 the results were TRHR ag 2, D1 antag -12, TRHR enhancer 8, D1 ag 2 and D1 potentiator -1.
COC(=O)C1=C(C)NC(=O)C1(NC(=O)c1cc(OC)c(OC)c(OC)c1)C(F)(F)F (centres undefined) was read as TRHR ag 1, D1 antag 10, TRHR enhancer -3, D1 ag -1 and D1 potentiator -3.
Screening CC(C)Cn1c2c(c(=O)[nH]c1=O)C(C(F)(F)F)(C(F)(F)F)N=C(CCC1CCCCC1)N2 returned TRHR ag 1, D1 antag 0, TRHR enhancer 5, D1 ag 31* and D1 potentiator 8.
For Cc1nc2sc(C)c(C)n2c(=O)c1S(=O)(=O)N1CCN(c2ccccc2F)CC1 the results were TRHR ag 0, D1 antag -29, TRHR enhancer 35*, D1 ag 4 and D1 potentiator -5.
`CN(Cc1ccccc1)C(=O)c1ccc(CSc2nc3cccnc3n2Cc2ccccc2F)cc1` gave TRHR ag 0, D1 antag -7, TRHR enhancer 4, D1 ag 4 and D1 potentiator -4.
For CCOc1cc(C2c3c(oc4ccccc4c3=O)C(=O)N2Cc2ccc3c(c2)OCO3)ccc1O (centres undefined) the results were TRHR ag -1, D1 antag 5, TRHR enhancer 5, D1 ag 0 and D1 potentiator 1.
`COc1ccccc1Nc1nc2c(S(=O)(=O)c3ccc(C(C)C)cc3)nnn2c2ccsc12` gave TRHR ag 0, D1 antag 4, TRHR enhancer 37*, D1 ag 4 and D1 potentiator -5.
`Nc1c(C(=O)c2ccc(F)cc2)sc(Nc2ccccc2F)c1S(=O)(=O)c1ccc(Br)cc1` gave TRHR ag 4, D1 antag -26, TRHR enhancer -14, D1 ag 83* and D1 potentiator -3.
CCC(=O)N1CCc2cc(S(=O)(=O)NC(CC(C)C)C(=O)NCc3ccc(F)cc3)ccc21 (centres undefined) was read as TRHR ag -1, D1 antag -40*, TRHR enhancer 12, D1 ag -1 and D1 potentiator 4.
COc1ccc(CNC(=O)c2ccc(NC(=O)C3=CSCCO3)cc2)cc1 was read as TRHR ag -1, D1 antag 5, TRHR enhancer 34*, D1 ag 1 and D1 potentiator -8.
For CC(=O)N1CCCC1c1nc2ccccc2n1Cc1c(F)cccc1Cl (centres undefined) the results were TRHR ag 0, D1 antag -1, TRHR enhancer 1, D1 ag -1 and D1 potentiator -1.
`CCN(CC)CCNC(=O)c1cc(-c2ccc(Br)s2)nc2ccccc12` gave TRHR ag 2, D1 antag -5, TRHR enhancer -5, D1 ag 34*! and D1 potentiator -1.
Screening Cc1ccc(NC(=O)CN2CCOCC2)cc1C returned TRHR ag 0, D1 antag -40*, TRHR enhancer 3, D1 ag 8 and D1 potentiator -2.
`CCOc1ccccc1C(=O)NCC(=O)NNC(=O)c1cccc(S(=O)(=O)Nc2ccc(OC)cc2)c1` gave TRHR ag 0, D1 antag -20, TRHR enhancer 2, D1 ag 1 and D1 potentiator -5.
Cc1ccccc1NS(=O)(=O)c1ccc2[nH]cc(C(=O)NC(C)c3ccccc3)c(=O)c2c1 (centres undefined) was read as TRHR ag 1, D1 antag -43*, TRHR enhancer 1, D1 ag 7 and D1 potentiator -2.
For CN(CC(=O)NCc1ccccc1)CC(=O)Nc1ccc(Cl)c(C(F)(F)F)c1 the results were TRHR ag 2, D1 antag 13, TRHR enhancer 5 and D1 ag 64*.
O=C(NCCCN1CCc2ccccc2C1)Nc1ccc(Br)cc1 was read as TRHR ag 1, D1 antag -26, TRHR enhancer -1, D1 ag 41* and D1 potentiator -7.
`Cc1ccc(C)c(OCc2cc(C(=O)N(C)Cc3ccccn3)no2)c1` gave TRHR ag 0, D1 antag -44*, TRHR enhancer -4, D1 ag 9 and D1 potentiator 5.
O=C(NNC1=NS(=O)(=O)c2ccccc21)c1ccc([N+](=O)[O-])cc1 was read as TRHR ag 0, D1 antag -16, TRHR enhancer 30*, D1 ag 2 and D1 potentiator 0.
Screening O=C1NCCNC1(c1c[nH]c2ccccc12)C(F)(F)F (centres undefined) returned TRHR ag 0, D1 antag 9, TRHR enhancer 4, D1 ag 4 and D1 potentiator 2.
For CC(C)(C)CC(=O)Nc1nnc(SCC(=O)Nc2ccccc2F)s1 the results were TRHR ag -1, D1 antag -40*, TRHR enhancer -3, D1 ag 1 and D1 potentiator -7.
Screening COc1ccc(CCNC(=O)c2ccc(OCC(=O)N3CCOCC3)c(OC)c2)cc1OC returned TRHR ag 0, D1 antag -42*, TRHR enhancer 4, D1 ag 3 and D1 potentiator 1.

Source: PubChem (National Center for Advancing Translational Sciences (NCATS))
